Results filed as inconclusive are left out. Calls follow the shape of the dose curve; as a rule, active = well fitted curve in either direction with a large enough effect (not every such curve was filed as active); inconclusive = small, poorly fitted or top-dose-only effect, or another doubt; inactive = flat fitted curve, though single readings scatter.
Each molecule was assayed against Mitogen-activated protein kinase 10 (Mus musculus) (UniProt Q61831) (assay: JNK3 AlphaScreen Assay (AID 530;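 also: kinase came from lysate of stimulated human HepG2 cells; signal reports phosphorylation of biotinylated GST-cJun 1-79 at Ser73 with 10 µM ATP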)). Conditions: JNK3 lysate, c-Jun phosphorylation; series mostly up to 57.1 µM; activity change, negative = inhibition: at the top concentration.
Procedure, shortened: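 qHTS format: compounds tested as titrations against IL-1beta/TNF-alpha-activated HepG2 lysate JNK3 with biotin-GST-cJun substrate and 10 uM ATP at room temperature. Loss of anti-phospho-cJun AlphaScreen signal indicates inhibition.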
% is scaled to controls: 0 for no effect and ±100 for the full control effect.

Activity change, negative = inhibition, inactive:
CN(C)Cc1ccccc1-c1ccc2ncnc(NC3CC3)c2c1 -9.48%, Cc1ccccc1-c1cncnc1N1CCNCC1 7.46%, COCC(=O)N1CCC2(CC1)CN(Cc1nccs1)C2 -10.8%, O=C(Oc1ccccc1)N1CCC2(CCCN(c3ccncc3)C2)CC1 -2.85%, COc1ccc(Oc2ncc3nc(CCc4ccccc4)c(=O)n(C)c3n2)cc1 0.499%, COc1cccc(-c2nc(N3CCNCC3)c3ccccc3n2)c1 4.04%, COc1ccc(NC(=O)N2CC[C@@]3(CCCN(C(=O)c4ccncc4)C3)C2)cc1 -2.47%, O=c1c(-c2cc(F)cc(F)c2)nc2cnc(Oc3ccccc3)nc2n1C[C@H]1CCCO1 -2.79%, COCCn1c(=O)c(-c2ccc(F)cc2)nc2cnc(Oc3ccc(OC)cc3)nc21 35.9%, CN1CCN(c2ccnc(-c3ccccc3C(F)(F)F)n2)CC1 -3.05%, c1ccc(C(c2ccccc2)N2CC3(CCNCC3)C2)cc1 -5.28%, CS(=O)(=O)N1CCC2(CCCN(Cc3ccccc3)C2)CC1 -0.884%, Cc1cccc(CNc2ccnc(-c3cccc(NS(C)(=O)=O)c3)n2)c1 2.23%, CN1CCN(c2nc(-c3cccc(NS(C)(=O)=O)c3)nc3ccccc23)CC1 -0.376%, COc1ccccc1CN1CCC2(CC1)CCN(C(=O)c1cc(C(F)(F)F)cc(C(F)(F)F)c1)CC2 0.872%, COc1ccc(NC(=O)N2CCC3(CC2)CCN(C(=O)c2cc(C(F)(F)F)cc(C(F)(F)F)c2)CC3)cc1 -2.07%, CN(C)Cc1ccccc1-c1ccc2ncnc(NCc3cccs3)c2c1 2.55%, O=c1c(CCc2ccccc2)nc2cnc(N3CCOCC3)nc2n1C[C@H]1CCCO1 3.13%

— PubChem BioAssay (NCATS)
